# PubChem BioAssay (NCI)
# The panel holds about 79,000 compounds, 15% with a hit somewhere; the sample as a whole holds those more often. Values without a mark were called inactive. Activity calls are given as the source filed them. Cut-off read from the data, not from the text of the source: active = growth inhibition above about 70%; inactive = the rest.
# Key:
# [1] = NCI Yeast Anticancer Drug Screen. Data for the rad50 strain (AID 155);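 note: 0% = growth of vehicle-only cultures of the same strain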; settings: S. cerevisiae rad50 strain growth inhibition; at 50.0 µM; active compounds read high
# Outline: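 Relative growth inhibition (compound vs vehicle) was measured in yeast with a defined repair-gene alteration.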
# [2] = NCI Yeast Anticancer Drug Screen. Data for the mec2-1 strain (AID 157); settings: S. cerevisiae mec2-1 strain, at 50.0 µM, active compounds read high
# Outline: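 Each compound was tested on mec2-1 yeast, a strain altered in DNA damage repair or cell cycle control. Growth inhibition is reported relative to vehicle.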
# [3] = NCI Yeast Anticancer Drug Screen. Data for the sgs1 mgt1 strain (AID 161);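 note: 0% = growth of cultures given vehicle only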; settings: S. cerevisiae sgs1 mgt1 strain, at 50.0 µM, active compounds read high
# Outline: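 Test agents were incubated with a DNA-repair-mutant yeast strain. Growth was then read and compared against vehicle-treated controls.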
# [4] = NCI Yeast Anticancer Drug Screen. Data for the cln2 rad14 strain (AID 165);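 note: 0% = growth equal to vehicle treated cultures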; settings: S. cerevisiae cln2 rad14 strain, at 50.0 µM, active compounds read high
# Outline: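 Test compounds were added to cln2 rad14 yeast cultures; inhibition of growth was then determined by comparison with vehicle treatment.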
# [5] = NCI Yeast Anticancer Drug Screen. Data for the bub3 strain (AID 167); settings: S. cerevisiae bub3 mutant strain, at 50.0 µM, active compounds read high
# Outline: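 Screening used yeast with an engineered genetic alteration affecting cell cycle control. Compound-exposed cultures were compared with vehicle cultures, and reduced growth was taken as inhibition.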
# [6] = NCI Yeast Anticancer Drug Screen. Data for the mlh1 rad18 strain (AID 175); settings: S. cerevisiae mlh1 rad18 strain growth inhibition; at 50.0 µM; active compounds read high
# Outline: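 Inhibition values reflect reduced growth of mutant yeast versus vehicle-treated controls following compound exposure; the mutations affect DNA damage repair.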
Structure (SMILES),growth inhibition [1],growth inhibition [2],growth inhibition [3],growth inhibition [4],growth inhibition [5],growth inhibition [6]
COc1ccccc1/C=C(\C)C(=O)O,10.8%,-15.3%,-6.2%,0.05%,-11.3%,-16.1%
O=C1C=C(Nc2ccc(Br)cc2)c2ccccc2C1=O,36.3%,-1.95%,11.6%,7.75%,-1.45%,-2.05%
CC(=O)NC(Cc1cccc2ccccc12)C(=O)O (configuration not stated),0.55%,-6.15%,-0.05%,-2%,2.6%,-6.45%
Cc1ccc(S(=O)(=O)c2ccc(C)cc2[N+](=O)[O-])cc1,21.8%,-7.5%,18.5%,-4.95%,45.7%,-9.75%
c1ccc2c(c1)ccc1c2c[n+](CCCCCCCC[n+]2cc3c4ccccc4ccc3c3ccccc32)c2ccccc12,88.4% (active),92.2% (active),87.5% (active),86.2% (active),83.2% (active),90.5% (active)
COc1cc(NCc2ccc3c(c2)OCO3)c([N+](=O)[O-])cc1OC,5.15%,11.3%,6.6%,-8.6%,4.3%,-15.7%
COc1cccc(Nc2nc(N)nc(N)c2N)c1,-4.2%,-35.8%,-6.3%,10.1%,-19.6%,14%
Cc1cc(C)nc(C)c1.[Cl-].[Cl-].[Cl-].[Cl-].[Pt+2],8.9%,9.25%,-7.5%,7.4%,2.6%,7.1%
Cc1ccc(NC(=O)C(=O)C(C#N)c2nc(-c3ccc(-c4ccccc4)cc3)cs2)c(C)c1 (configuration not stated),8%,-2.75%,19.4%,28.4%,4.75%,-10.1%
NC(=O)NNC(=O)Cc1ccccc1,1.35%,-0.25%,-1.95%,0.55%,-0.95%,-3.45%
Cc1cc(O)cc(C)c1Cl,17.2%,-25.9%,5.95%,-21.2%,12.9%,11.2%
COC(=O)C(Cc1nc2ccccc2[nH]c1=O)C(NO)C(=O)Nc1c(Cl)cc([N+](=O)[O-])cc1Cl (configuration not stated),-3.85%,-7.4%,36.6%,10.2%,22.2%,-1.75%
Fc1c(F)c(-c2c(F)c(F)c(Br)c(F)c2F)c(F)c(F)c1Br,2.5%,-14.6%,-7.45%,6.15%,20.6%,-0.65%
CSc1nc(-c2ccccc2)c2c(n1)-c1ccccc1CC2,-4.95%,-6.1%,3.05%,-2.4%,17.9%,-2.35%
CC(=O)/C(=C/N1C(=O)CC(=O)NC1=S)C(=O)Nc1ccccc1,-24.8%,-26.5%,-39.9%,3.85%,-17.5%,-20.7%
Cc1[nH]c(=O)c(C#N)c(C)c1[N+](=O)[O-],-0.05%,20.3%,3.95%,-35.7%,10.6%,1.9%
OC1(c2ccc(C3(O)C(c4ccccc4)=C(c4ccccc4)C(c4ccccc4)=C3c3ccccc3)cc2)C(c2ccccc2)=C(c2ccccc2)C(c2ccccc2)=C1c1ccccc1,5.6%,-1.75%,-1.7%,-6.6%,-2.15%,9.85%
O=C(O)CCCCCCCCCC(=O)O,-15.1%,-17.5%,0%,-24.9%,-7.7%,9.05%
O=C(NCc1cccnc1)C1COc2cc(-c3cc(=O)c4ccccc4o3)ccc2O1 (configuration not stated),-9.55%,-18.9%,-23.9%,-5.25%,-6.95%,-49%
Cc1cc(NCCN(C)C)nc(Nc2ccc(Cl)cc2)n1,50.8%,19.4%,31.6%,-13.9%,10.9%,54.8%
c1ccc(C2=NOC(c3ccccc3)N2C23CC4CC(CC(C4)C2)C3)cc1 (configuration not stated),2.9%,4.4%,-17.5%,24.4%,-13%,36.1%

Structure (SMILES),growth inhibition [1],growth inhibition [2],growth inhibition [3],growth inhibition [4],growth inhibition [5],growth inhibition [6]
N#CCC(=O)N1CCCC1,-23.1%,-32.3%,-3.8%,-8.6%,-14.3%,-26.2%
O=C(O)CNCc1ccc(F)cc1,-1.85%,-10%,-14.7%,-74.4%,13.2%,-5.9%
CC(C)C(/C=C/c1ccccc1)=N\NC(=S)NN,-5.25%,-5.9%,17.1%,13.4%,26.6%,32.4%
CC/C(N)=N\OC(=O)c1ccccc1,14.3%,-4.75%,-4.45%,-44.4%,2.8%,-5%
COC(=O)/C(C#N)=C/c1ccc2c(c1)OCO2,12.4%,7.65%,16.1%,11.2%,35.9%,28.2%
O=C1c2ccccc2C(=CC=C2c3ccccc3Sc3ccccc32)c2ccccc21,11.9%,25.9%,-35%,9.55%,24.2%,-5.75%
Cn1c(=O)ccc2c1nc1ccccc1[n+]2[O-],-6.25%,4.65%,-6.7%,-30.8%,4.75%,-11.8%
O=C1c2ccccc2SC[C@@H]2CCCN12,22.9%,-7.75%,-3.6%,9.35%,3.35%,2.35%
C1=C(c2ccccc2)C(OC2Oc3ccccc3C=C2c2ccccc2)Oc2ccccc21 (configuration not stated),23.1%,-2.15%,6.35%,11.9%,22.2%,-3.65%
CCC(=O)OCC(OC(=O)CC)c1ccccc1 (configuration not stated),3.75%,-22.6%,-16.1%,2.05%,3.75%,8.2%
CC(Oc1cc(Cl)c(Cl)cc1Cl)C(=O)NC(Cc1ccccc1)C(=O)O (configuration not stated),8.5%,9.45%,13.5%,25.6%,-0.45%,5.8%
Nc1ccccc1SC1CCCCC1O (configuration not stated),-4.9%,2.2%,-5.3%,-8.2%,3.75%,-7.15%
CCC(Cc1ccccc1)C1=NC(C)(C)CC(C)O1 (configuration not stated),1.2%,3.95%,-5.25%,-20.6%,-1.4%,25.4%
NCCNc1ncnc2ccc(Cl)cc12,-30.9%,-13.1%,-22.4%,-30.5%,-38.8%,5.4%
O=C1c2ccccc2C(=O)N1CCCSc1ccc(F)cc1,32.8%,-9.5%,28.4%,3.5%,15.3%,36.2%
O=S1(=O)CC=CC1,-10.2%,3.45%,-7.95%,13.2%,11.9%,3.15%
C[C@]12CC[C@@H]3c4ccc(OCCCO)c([N+](=O)[O-])c4CC[C@H]3[C@@H]1CCC2=O,16.3%,6.8%,17.7%,12.4%,-0.5%,16%
NNC1CCN(Cc2ccccc2)CC1,2.5%,-16.8%,0.25%,22.2%,-1.9%,14.2%
[C-]#[N+]N=P(c1ccccc1)(c1ccccc1)c1ccccc1,-18%,-20.8%,-27.9%,3.2%,-8.65%,5.65%
O=S(=O)(O)n1ccnc1 (tested in a mixture with another compound),20.9%,12.3%,1.3%,-27.9%,14.7%,18.4%
O=C(Sc1ccccn1)c1ccccc1,4.15%,-14.3%,-18.4%,-8.05%,-21.6%,-37.1%
